# Laboratory results from PubChem BioAssay AID651595 (National Center for Advancing Translational Sciences (NCATS), 2012).
# The whole screen tested about 1,100 compounds, of which fewer than 10 were called active. Inconclusive results (about 6%) are left out. The list is a sample of the results. A number with no mark means an inactive call. Calls come from the whole dose curve; as a rule, active = well fitted cell-killing curve with a large enough effect; inconclusive = small, poorly fitted or top-dose-only effect; inactive = flat fitted curve, though single readings scatter.
# Assay: qHTS of Nrf2 Activators: Hit Validation in Cytotox Assay;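 note: compound exposure lasted 24 hours before the ATP readout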; for activity change, negative = cytotoxicity: 0% is about no effect
# Details: Cell viability counter-screen for Nrf2 activator hits; series mostly up to 46.1 µM; activity change, negative = cytotoxicity: at the top concentration
# Source text: Many diseases have some form of oxidative stress injury and ties to inflammation, causing a host of problems for the patient. The antioxidant response element (ARE) plays an important role in alleviating the harmful effects of oxidative stress. The antioxidant response element (ARE) is a transcriptional regulatory element involved in the activation of genes coding for a number of antioxidant proteins and detoxifying enzymes. These enzymes work in concert to protect tissues from oxidative insults and chemical toxicities in human hepatocytes and immune cells. The protective effects of ARE activation are primarily triggered through Nrf2 (NF-E2-related factor) binding to and activating AREs. It is known that Nrf2 controls the production of over 250 antioxidant and detoxification proteins (Hu et al., 2006), thereby protecting tissues by increasing cellular antioxidant content and suppressing inflammatory signaling pathways. The transcription factor Nrf2 is a central link between oxidative chemicals, such as phenolic antioxidants and electrophilic compounds, and the activation of ARE. Nrf2 levels are constitutively low as a consequence of its interaction with Keap1, which targets its degradation (Zipper and Mulcahy, 2002). Electrophiles react with key cysteine residues in Keap1, releasing Nrf2 and allowing its translocation to the nucleus. Once within the nucleus, Nrf2 complexes with coactivators such as p300, and binds to the AREs to induce gene transcription of cytoprotective enzymes, resulting in the prevention of toxicity. Activation of Nrf2 protects tissues by increasing cellular antioxidant content and suppressing inflammatory signaling pathways. Identifying novel and potent Nrf2 activators by using the AREc32 cell line to detect ARE activation by small molecules will lead to the identification and development of probes to study protective pathways in multiple tissues. These specific probes are essential to study the ARE pathway, and eventually to determine whether this pathway does activate genes that could protect against a host of diseases, including cardiovascular diseases, obesity, diabetes, Alzheimer's, and Parkinson's disease.
# This project's aim is to identify novel and potent Nrf2 activators by using the AREc32 cell line to detect ARE activation by small molecules, which will lead to the identification and development of probes to study the ARE pathway. Cytotoxic compounds are flagged as active, and inactivity is desired in this assay.
# NIH Chemical Genomics Center [NCGC]
# NIH Molecular Libraries Probe Centers Network [MLPCN]
# Assay Submitter (PI): Curtis Klaassen, University of Kansas Medical Center
# Cell viability after compound treatment was measured using a luciferase-coupled ATP quantitation assay (CellTiter-Glo, Promega) in AREc32_fluc cells. The change of intracellular ATP content indicates the number of metabolically competent cells after compound treatment. AREc32_fluc cells were harvested from T225 flask and resuspended in phenol red free OPTI-MEM medium with 5% FBS. Then 5 microL of 200,000 cells/ml resuspended cells was dispensed into each well of white, solid bottom, 1536-well tissue culture-treated plates using a Multidrop Combi dispenser. After overnight culture at 37 degrees C with 5% CO2, a total of 23 nL of compounds at 7 selected concentrations from the cherry pick or positive control (40 uM stock of CDDO-IM and 2 mM of tBHQ) in DMSO was transferred to each well of the assay plate using a pintool (Kalypsys, San Diego, CA), and the plates were further incubated at 37 degrees C with 5% CO2 for 24 hours. After that, 4 microL of CellTilter-GloTM luminescent substrate mix (Promega) was added to each well. The plate was incubated at room temperature for 30 minutes. The plates were measured on a ViewLux plate reader (PerkinElmer) with clear filter.
# Potency is the fitted concentration of half-maximal effect.
SMILES,"activity change, negative = cytotoxicity",Potency
COc1ccc(C(C#N)=C2C=CC(=NO)C=C2)cc1,-1.04%,–
COC(=O)c1c(NC(=O)c2ccco2)sc(C)c1C,8.04%,–
Cc1cc(=O)n2nc(-c3ccccc3)sc2c1C#N,1.07%,–
N#C/C(=C(/O)c1ccco1)c1nc2ccccc2[nH]1,-1.76%,–
COc1ccc(-c2nnc3c4ccccc4c(C)nn23)cc1,4.5%,–
Cc1cc(C)c2c(N)c(C(=O)c3ccc(Br)cc3)oc2n1,-19.8%,–
COc1ccc(Cl)cc1NC(=O)C1COc2ccccc2O1 (stereo not given),4.89%,–
COc1ccc(C=O)cc1OS(=O)(=O)c1ccccc1[N+](=O)[O-],3.78%,–
NC(=S)NN=C1CSSC1,-21.6%,–
Cc1ccccc1NC(=O)/C(C#N)=C/c1ccsc1,0.178%,–
COc1ccccc1Nc1nc2ccccc2n2cnnc12,7.57%,–
Cc1ccc([N+](=O)[O-])cc1NC(=O)c1ccc(C(C)(C)C)cc1,-1.77%,–
Nc1ccc2c(c1)Cc1c(F)cccc1-2,6.2%,–
O=C(Nc1ccccc1[N+](=O)[O-])C1COc2ccccc2O1 (stereo not given),1.87%,–
O=C(Nc1nnc(-c2cccs2)s1)c1cccc(F)c1,7.96%,–
O=C(Nc1ccccn1)c1csc2c1CCCC2,-2.81%,–
N/C(=N\OC(=O)c1cc(Cl)ccc1Cl)c1cccnc1,-4.62%,–
CS(=O)(=O)c1ccc2nc(NC(=O)CCS(=O)(=O)c3ccccc3)sc2c1,11.9%,–
O=C(/C(C=Nc1ccc(F)cc1)=C(/O)c1ccco1)C(F)(F)F,0.0691%,–
C=C(NC(=O)C(=C)NC(=O)c1csc(C2=NC3c4csc(n4)C4NC(=O)c5csc(n5)C(C(C)(O)C(C)O)NC(=O)C5CSC(=N5)/C(=C/C)NC(=O)C(C(C)O)NC(=O)c5csc(n5)C3(CC2)NC(=O)C(C)NC(=O)C(=C)NC(=O)C(=C)NC(=O)C(C(C)C)NC2C=Cc3c(C(C)O)cc(nc3C2O)C(=O)OC4C)n1)C(N)=O (stereo not given),-14.5%,–
O=C(NC(=S)Nc1ccccc1O)c1ccccc1Cl,8.07%,–
CC(/C=N/NC(=O)Cc1cccn1C)=C\c1ccco1,7.92%,–
Oc1ccc2ccccc2c1N=Nc1ccccn1,–,5.17 µM (active)
Cc1ccc(NC(=O)COCc2cc(-c3cccs3)on2)cc1Cl,5.1%,–
COc1cc(/C=N/Nc2nc3ccccc3s2)ccc1OC(=O)c1ccccc1F,2.19%,–
CC(=O)Nc1cc(-c2ccsc2)cn2c(-c3ccc(F)cc3)cnc12,-5.25%,–

SMILES,"activity change, negative = cytotoxicity",Potency
CN1c2ccsc2/C(=N/Nc2ccccc2)CS1(=O)=O,-1.51%,–
CN1CCCC1CCNc1ccc2c(=O)c3ccccc3oc2c1 (stereo not given),0.572%,–
O=c1[nH]c(/C(Cl)=C/c2cc(Cl)ccc2O)nc2cc(Cl)ccc12,-1.06%,–
O=C(NCC1CCCO1)c1ccc([N+](=O)[O-])o1 (stereo not given),-12.8%,–
Clc1nc2sccn2c1/C=N/n1cnc2ccccc21,6.23%,–
N#C/C(=C\c1ccc([N+](=O)[O-])o1)c1nc2ccccc2[nH]1,–,20.6 µM (active)
N#CC1CC(c2ccccc2)=NN1c1ccccc1[N+](=O)[O-] (stereo not given),-5.07%,–
O=c1oc2ccc(Cl)cc2nc1/C=C(\O)c1cccs1,-4.12%,–
O=C1C(Cl)=C(Nc2ccccc2)C(=O)c2ccccc21,–,16.4 µM (active)
O=C(NC(=S)Nc1nc(-c2ccccc2)cs1)c1cccs1,0.308%,–
c1ccc2c(-c3nc4ncccc4o3)cccc2c1,-2%,–
NC(=O)c1c(NC(=O)c2ccco2)sc2c1CCC2,1.87%,–
CC1CCCCC1NC(=O)COC(=O)c1c2c(nc3ccccc13)/C(=C/c1ccco1)CC2 (stereo not given),-2.82%,–
O=[N+]([O-])c1ccc(NN=Cc2ccco2)nc1,10.9%,–
S=c1[nH]nc(-c2ccncc2)n1/N=C/C=C/c1ccco1,6.05%,–
COc1cccc(-c2nc3n(n2)CCc2ccccc2-3)c1,-3.83%,–
O=C(Nc1ccccn1)c1ccc(Cl)c([N+](=O)[O-])c1,0.552%,–
N#C/C(=C(/O)c1ccc(Br)s1)c1nc2ccccc2[nH]1,-1.87%,–
COC(=O)c1ccc2nc(-c3ccc(F)cc3)c(CC3CCCCC3)n2c1,-1.86%,–
Cc1cc(=O)oc2c(C(=O)/C=C\c3cccs3)c(O)ccc12,-9.76%,–
Fc1ccc2nc(Nc3nc4c(F)cc(F)cc4s3)sc2c1,-20.6%,–
O=c1oc2ccccc2cc1-c1nc(-c2cccs2)cs1,2.24%,–
Cc1[nH]c2ccccc2c1N=Nc1ccccc1F,-1.48%,–
O=C(Cn1ncc(Cl)c(Cl)c1=O)NC1CCS(=O)(=O)C1 (stereo not given),8.46%,–
c1ccc(-c2cnc(-c3ccccc3)nn2)cc1,-0.44%,–
Cc1cc(C)c(C#N)c(SCC(=O)c2cccs2)n1,3.09%,–

SMILES,"activity change, negative = cytotoxicity",Potency
O=C(Nc1nc(=O)c2ccccc2s1)c1ccccc1,-18.4%,–
COc1ccc(OC)c(C=C2CCc3ccccc3C2=O)c1,1.45%,–
O=C(NC(=S)Nc1ccc(Br)cn1)c1cccs1,2%,–
N#Cc1cccn1-c1nccc(-c2cccs2)n1,6.19%,–
Brc1ccccc1/C=N/Nc1ccccn1,2.41%,–
O=C(Nc1cc(-c2nc3ncccc3o2)ccc1Cl)c1ccco1,11%,–
c1cncc(-c2noc(-c3cccc4ccccc34)n2)c1,-0.825%,–
S=c1nc(-c2ccccc2)[nH]c2ccc(Br)cc12,8.86%,–
Cc1ccc([N+](=O)[O-])c(OCc2ncc(Cl)n2C)c1,-2.21%,–
CC(=O)c1ccccc1NC(=O)COC(=O)/C=C/c1ccc(C)o1,11.2%,–
CCN(C(=O)Cn1nnc2sc(-c3ccccc3)cc2c1=O)c1cccc(C)c1,-9.78%,–
CCc1c(C)sc(NC(=O)c2ccco2)c1C#N,12.1%,–
c1ccc(C2=Nn3c(nnc3-c3ccco3)SC2)cc1,6.11%,–
O=C(CSc1nc2c(sc3ccccc32)c(=O)n1-c1ccccc1)NCc1ccco1,2.64%,–
COc1ccc(/C(N)=N/OC(=O)c2cccc([N+](=O)[O-])c2)cc1,-1.04%,–
CC(C)C(=O)Nc1nnc(-c2ccco2)s1,6.12%,–
CCCCn1c(O)c(N=Nc2ccccn2)c2ccccc21,-4.62%,–
O=c1oc2ccccc2nc1/C=C(\O)c1ccc(Br)cc1,-1.91%,–
CN(C)CCN(C(=O)/C=C/c1cccs1)c1nc2ccc(F)cc2s1,-13.7%,–
CC(=O)c1cccc(NC(=O)c2cc(Cl)sc2Cl)c1,2.61%,–
Cc1cc(NC(=O)c2ccccc2)nc2c1c(=O)oc1ccccc12,1.23%,–
c1ccc(-c2nc3c4ccccc4ccn3c2Cc2ccsc2)cc1,-15.8%,–
O=C(CSc1ccc(-c2ccco2)nn1)N1CCCC1,3.86%,–
O=C(CSc1ccc(-c2ccco2)nn1)N1CCCCCC1,0.45%,–
O=C(Nc1ccccc1F)c1cc(-c2ccco2)nc2ccccc12,9.87%,–
O=C(/C=C/Nc1ccc(F)c(Cl)c1)c1ccco1,-0.863%,–

SMILES,"activity change, negative = cytotoxicity",Potency
Clc1ccccc1C=NNc1ccccn1,0.451%,–
CCOC(=O)N1CCc2c(sc3c2C(=O)NC(c2ccccc2)N3)C1 (stereo not given),-11.2%,–
Cc1ccc(S(=O)(=O)/N=C(/NNC(=O)c2cccc(Cl)c2)c2ccccc2)cc1,-0.738%,–
Cc1nn2c(-c3ccccc3)nnc2c2ccccc12,2.1%,–
CC1(C)CC[C@]2(C(=O)n3ccnc3)CC[C@]3(C)[C@H](C(=O)C=C4[C@@]5(C)C=C(C#N)C(=O)C(C)(C)[C@@H]5CC[C@]43C)[C@@H]2C1,–,8.2 µM (active)
COc1ccc(Cl)cc1C(=O)O/N=C(\N)c1ccccn1,-3.19%,–
O=[N+]([O-])c1ccc(/C=N/Nc2ccc3ccccc3c2)o1,-19.5%,–
CC(=O)c1sc2nc(-c3cccs3)cc(C(F)(F)F)c2c1N,-2.42%,–
Fc1cc(F)c2nc(Nc3nc4cc5c(cc4s3)OCO5)sc2c1,-28.7%,–
c1ccc(N2CC3COc4ccccc4C3=N2)cc1 (stereo not given),4.77%,–
O=C1COc2ccc(C(=O)COC(=O)/C=C/c3ccco3)cc2N1,-0.414%,–
C/C(=N/NC(=O)CNC(=O)/C=C/c1ccco1)c1ccc(Cl)cc1,-4.27%,–
N#C/C(=C\c1ccccc1)c1ccccn1,-2.49%,–
COC(=O)c1c(NC(=O)/C=C/C(=O)O)sc(C)c1-c1ccc(C(C)C)cc1,-2.1%,–
Nc1nonc1N/N=C/c1c(O)ccc2ccccc12,8.84%,–
O=c1c2ccccc2oc2cc(Br)ccc12,-0.78%,–
CC(=NNc1ccc2ccccc2n1)c1ccccc1O,-19.7%,–
O=C(N/N=C/c1ccc(-c2cccc([N+](=O)[O-])c2)o1)c1cccs1,-2.3%,–
Clc1ccc(C=Cc2ccccn2)cc1,1.25%,–
NC(=O)c1oc2ccccc2c1NC(=O)c1ccco1,-0.897%,–
Fc1ccccc1-c1nc(-c2ccc(Cl)cc2)no1,-0.963%,–
Nc1c(Cl)cc(N=Nc2ccccc2)cc1Cl,-1.01%,–
Cc1nc(-c2ccccn2)sc1C(=O)Nc1ccc(F)cc1,7.45%,–
O=c1nc2c(-c3ccccc3F)n[nH]n2c2ccccc12,-3.43%,–
Cc1csc(NC(=O)/C=C/c2ccco2)n1,6.19%,–
O=C(Nc1ccc(F)cc1)c1nsc(Cl)c1Cl,1.43%,–

SMILES,"activity change, negative = cytotoxicity",Potency
CCOC(=O)c1sc(NC(=O)c2ccccc2F)c(C(N)=O)c1C,7.14%,–
O=C(Nc1nccc(-c2cccs2)n1)c1cccs1,-1.81%,–
N/C(=N\OC(=O)c1ccco1)c1cccc(Br)c1,3.8%,–
Cc1nn(-c2ccc3ccccc3c2)c(=O)c2ccccc12,4.52%,–
CCOC(=O)N/N=C\C=C\c1ccco1,2.28%,–
C#CCSc1nc(-c2ccccc2)cc(C(F)(F)F)c1C#N,5.58%,–
Cc1nn2c(-c3ccco3)nnc2c2ccccc12,6.15%,–
O=c1[nH]ncc(N/N=C\c2cccs2)c1Cl,2.39%,–
Cc1cc(SCC(=O)c2cccs2)nc2ccccc12,-9.71%,–
COC(=O)c1ccc2nc(-c3cccc(Br)c3)c(Cc3ccccc3OC)n2c1,-1.22%,–
O=[N+]([O-])c1ccc(Cl)cc1N/N=C/c1ccncc1,6.03%,–
CCn1c(SCC(=O)N/N=C/C=C/c2ccco2)nc2ccccc21,-2.98%,–
O=C(/C=C/c1ccco1)Nc1cccnc1Cl,-10.5%,–
CC(=O)Nc1ccc(N=Nc2ccccc2)cc1[N+](=O)[O-],-3.62%,–
O=C1/C(=C/c2ccccc2O)SC(=S)N1Cc1cccnc1,4.53%,–
S=C(NNc1ccc2ccccc2c1)NC1CCCCC1,-1.82%,–
Cc1ccc(-c2nc(NCc3ccco3)c3ccccc3n2)cc1,-1.85%,–
Cc1c(Cl)cccc1NC(=S)NC(=O)c1ccccc1,-23.4%,–
CCNc1ccc(-c2nc(-c3ccco3)no2)cc1[N+](=O)[O-],4.03%,–
COc1ccc(Cl)cc1-c1nc(-c2ccncc2)no1,0.603%,–
Cc1ccccc1OCC(=O)Nc1ccccc1CO,11.9%,–
CC(C)c1ccc(NC(=O)c2sccc2-n2cccc2)cc1,-13.6%,–
Cc1ccc(S(=O)(=O)c2nc(S(C)(=O)=O)sc2N2CCC(C)CC2)cc1,-3.41%,–
Cc1ccc(Cn2c(/C=C/c3ccco3)nc3ccccc32)cc1,-21.8%,–
C/C(=N\NC(=O)COc1ccccc1[N+](=O)[O-])c1cccs1,3.87%,–
CCOC(=O)c1c(NC(=O)/C=C/c2ccc(C)o2)sc(C)c1C,4.84%,–
